Source: the supplement of paper PMC11732987, “Enantioselective OTUD7B fragment discovery through chemoproteomics screening and high-throughput optimisation” (Communications Chemistry, 2025)

Assays:
Assay in all cases: log2 ratio of Biotin-Ahx-Ub-VS probe labelling (fragment/DMSO); higher = less target engagement (more negative = stronger competition), active = hit call of the paper (q ≤ 0.05, log2 ratio ≤ -1)
Conditions in all cases: compound concentration: 200 uM; treatment time: 3 h
USP34 = USP34 (UniProt Q70CQ2)
Outline: (§1)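 Labelled DUBs from HEK293T lysate were NeutrAvidin-enriched, digested with LysC and trypsin, and run by diaPASEF LC-MS/MS. Before that, each 495 µg sample in Tris/CHAPS/IGEPAL buffer with protease inhibitors was treated in triplicate with fragment at 200 µM or vehicle for 3 h, then with Biotin-Ahx-Ub-VS at 0.5 µM final for 1 h. Values are average log2 ratios of fragment over vehicle by unpaired t-test, based on global-median-normalised Spectronaut label-free quantities from proteins with ≥2 unique peptides.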

USP36 = target: T1, USP36 (UniProt Q9P275)
T1 sequence (whole entry): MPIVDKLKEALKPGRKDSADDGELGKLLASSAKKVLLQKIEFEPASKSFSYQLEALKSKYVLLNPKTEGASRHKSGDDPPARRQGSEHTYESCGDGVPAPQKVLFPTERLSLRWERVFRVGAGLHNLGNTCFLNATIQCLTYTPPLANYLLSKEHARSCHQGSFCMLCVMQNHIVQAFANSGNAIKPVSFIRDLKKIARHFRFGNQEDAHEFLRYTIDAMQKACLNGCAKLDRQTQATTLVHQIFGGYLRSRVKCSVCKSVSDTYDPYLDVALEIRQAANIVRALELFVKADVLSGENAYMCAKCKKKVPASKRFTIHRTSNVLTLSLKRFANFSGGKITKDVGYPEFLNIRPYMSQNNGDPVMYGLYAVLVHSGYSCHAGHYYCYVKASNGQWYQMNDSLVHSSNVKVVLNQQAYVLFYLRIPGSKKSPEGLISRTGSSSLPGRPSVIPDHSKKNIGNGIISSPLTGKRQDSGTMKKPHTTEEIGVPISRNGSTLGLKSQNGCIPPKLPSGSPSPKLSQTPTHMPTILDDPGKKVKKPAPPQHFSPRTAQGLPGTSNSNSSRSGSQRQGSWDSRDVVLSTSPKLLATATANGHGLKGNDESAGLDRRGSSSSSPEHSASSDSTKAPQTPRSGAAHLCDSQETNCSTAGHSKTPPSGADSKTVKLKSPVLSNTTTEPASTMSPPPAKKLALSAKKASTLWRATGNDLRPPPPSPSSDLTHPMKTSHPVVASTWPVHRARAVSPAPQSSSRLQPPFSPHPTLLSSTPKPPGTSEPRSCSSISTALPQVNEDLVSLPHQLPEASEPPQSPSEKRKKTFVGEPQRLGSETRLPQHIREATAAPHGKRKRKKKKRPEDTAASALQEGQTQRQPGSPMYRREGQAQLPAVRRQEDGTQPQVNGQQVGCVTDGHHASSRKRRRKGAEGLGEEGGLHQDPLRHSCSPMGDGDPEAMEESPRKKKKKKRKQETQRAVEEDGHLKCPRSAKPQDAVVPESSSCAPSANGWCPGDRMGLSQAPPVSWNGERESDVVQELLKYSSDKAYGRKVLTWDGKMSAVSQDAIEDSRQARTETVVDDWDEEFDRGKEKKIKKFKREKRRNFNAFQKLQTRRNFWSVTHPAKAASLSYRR
Outline: as §1

USP38 = target: T2, USP38 (UniProt Q8NB14)
T2 sequence (whole entry): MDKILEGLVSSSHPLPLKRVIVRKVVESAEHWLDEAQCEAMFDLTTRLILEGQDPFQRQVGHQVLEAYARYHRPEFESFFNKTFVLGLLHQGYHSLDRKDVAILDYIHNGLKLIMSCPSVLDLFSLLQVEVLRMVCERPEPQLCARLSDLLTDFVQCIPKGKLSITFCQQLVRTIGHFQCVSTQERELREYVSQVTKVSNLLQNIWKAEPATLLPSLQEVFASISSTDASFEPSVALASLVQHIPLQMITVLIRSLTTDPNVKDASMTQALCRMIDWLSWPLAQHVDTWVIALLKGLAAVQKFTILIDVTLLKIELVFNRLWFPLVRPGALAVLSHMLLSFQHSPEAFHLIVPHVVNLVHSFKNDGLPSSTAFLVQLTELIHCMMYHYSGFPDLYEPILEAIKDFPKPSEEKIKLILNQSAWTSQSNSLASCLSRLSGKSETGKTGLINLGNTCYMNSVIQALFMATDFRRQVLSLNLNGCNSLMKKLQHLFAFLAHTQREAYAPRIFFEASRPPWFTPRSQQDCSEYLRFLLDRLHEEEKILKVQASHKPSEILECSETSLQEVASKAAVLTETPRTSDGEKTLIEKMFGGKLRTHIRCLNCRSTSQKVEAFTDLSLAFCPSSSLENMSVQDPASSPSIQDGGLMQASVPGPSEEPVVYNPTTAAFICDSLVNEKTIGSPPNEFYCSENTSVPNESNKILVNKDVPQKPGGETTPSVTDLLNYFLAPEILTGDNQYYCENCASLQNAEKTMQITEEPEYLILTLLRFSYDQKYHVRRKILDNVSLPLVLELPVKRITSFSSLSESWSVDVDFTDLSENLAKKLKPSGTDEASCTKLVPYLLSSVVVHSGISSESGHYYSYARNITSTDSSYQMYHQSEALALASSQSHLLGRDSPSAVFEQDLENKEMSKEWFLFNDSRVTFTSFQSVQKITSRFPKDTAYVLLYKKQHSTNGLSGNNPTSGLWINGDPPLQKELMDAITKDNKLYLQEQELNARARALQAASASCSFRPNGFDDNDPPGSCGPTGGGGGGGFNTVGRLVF
Outline: as §1

USP39 = target: T3, USP39 (UniProt Q53GS9)
T3 sequence (whole entry): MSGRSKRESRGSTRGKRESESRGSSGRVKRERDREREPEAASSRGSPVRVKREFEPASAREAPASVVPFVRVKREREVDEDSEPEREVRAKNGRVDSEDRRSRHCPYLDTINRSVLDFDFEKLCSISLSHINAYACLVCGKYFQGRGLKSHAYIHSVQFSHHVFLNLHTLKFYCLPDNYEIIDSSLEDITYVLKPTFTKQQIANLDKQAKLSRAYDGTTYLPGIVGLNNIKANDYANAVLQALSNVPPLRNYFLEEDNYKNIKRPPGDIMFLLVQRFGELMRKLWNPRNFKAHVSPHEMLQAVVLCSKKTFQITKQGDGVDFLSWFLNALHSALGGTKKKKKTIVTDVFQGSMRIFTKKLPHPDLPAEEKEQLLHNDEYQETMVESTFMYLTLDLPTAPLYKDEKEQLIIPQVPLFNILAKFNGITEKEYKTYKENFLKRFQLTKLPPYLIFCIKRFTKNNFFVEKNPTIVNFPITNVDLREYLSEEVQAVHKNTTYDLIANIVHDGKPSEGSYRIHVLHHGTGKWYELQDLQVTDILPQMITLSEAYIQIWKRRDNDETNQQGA
Outline: as §1

USP4 = target: T4, USP4 (UniProt Q13107)
T4 sequence (whole entry): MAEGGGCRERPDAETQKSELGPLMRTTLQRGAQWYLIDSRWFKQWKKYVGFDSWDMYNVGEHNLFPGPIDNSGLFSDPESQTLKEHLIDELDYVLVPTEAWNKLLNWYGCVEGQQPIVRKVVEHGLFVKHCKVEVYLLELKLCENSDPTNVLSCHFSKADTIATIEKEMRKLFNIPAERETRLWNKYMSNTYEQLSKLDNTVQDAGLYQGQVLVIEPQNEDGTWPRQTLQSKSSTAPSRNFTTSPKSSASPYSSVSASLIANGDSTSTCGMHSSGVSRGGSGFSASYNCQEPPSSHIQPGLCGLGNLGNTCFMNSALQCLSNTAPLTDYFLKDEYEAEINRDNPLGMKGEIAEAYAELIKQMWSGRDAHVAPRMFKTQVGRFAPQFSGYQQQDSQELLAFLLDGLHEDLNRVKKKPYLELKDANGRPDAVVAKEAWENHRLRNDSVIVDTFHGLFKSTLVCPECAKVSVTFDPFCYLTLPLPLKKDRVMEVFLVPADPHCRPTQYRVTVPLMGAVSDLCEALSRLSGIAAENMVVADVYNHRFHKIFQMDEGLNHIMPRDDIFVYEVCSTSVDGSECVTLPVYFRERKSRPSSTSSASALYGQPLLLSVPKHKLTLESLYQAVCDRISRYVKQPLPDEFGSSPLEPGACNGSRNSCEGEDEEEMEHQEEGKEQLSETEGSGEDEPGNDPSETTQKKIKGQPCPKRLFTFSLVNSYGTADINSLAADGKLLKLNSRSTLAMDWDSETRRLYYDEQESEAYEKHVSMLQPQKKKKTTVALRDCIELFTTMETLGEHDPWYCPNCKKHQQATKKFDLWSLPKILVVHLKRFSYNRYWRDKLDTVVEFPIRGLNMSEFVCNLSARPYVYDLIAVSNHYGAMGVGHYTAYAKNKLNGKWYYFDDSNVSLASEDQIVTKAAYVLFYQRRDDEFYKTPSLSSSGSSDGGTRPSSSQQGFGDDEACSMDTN
Outline: as §1

Measured: log2 ratio of Biotin-Ahx-Ub-VS probe labelling

USP34, sequence (Q70CQ2 whole entry, the tested form may be a part): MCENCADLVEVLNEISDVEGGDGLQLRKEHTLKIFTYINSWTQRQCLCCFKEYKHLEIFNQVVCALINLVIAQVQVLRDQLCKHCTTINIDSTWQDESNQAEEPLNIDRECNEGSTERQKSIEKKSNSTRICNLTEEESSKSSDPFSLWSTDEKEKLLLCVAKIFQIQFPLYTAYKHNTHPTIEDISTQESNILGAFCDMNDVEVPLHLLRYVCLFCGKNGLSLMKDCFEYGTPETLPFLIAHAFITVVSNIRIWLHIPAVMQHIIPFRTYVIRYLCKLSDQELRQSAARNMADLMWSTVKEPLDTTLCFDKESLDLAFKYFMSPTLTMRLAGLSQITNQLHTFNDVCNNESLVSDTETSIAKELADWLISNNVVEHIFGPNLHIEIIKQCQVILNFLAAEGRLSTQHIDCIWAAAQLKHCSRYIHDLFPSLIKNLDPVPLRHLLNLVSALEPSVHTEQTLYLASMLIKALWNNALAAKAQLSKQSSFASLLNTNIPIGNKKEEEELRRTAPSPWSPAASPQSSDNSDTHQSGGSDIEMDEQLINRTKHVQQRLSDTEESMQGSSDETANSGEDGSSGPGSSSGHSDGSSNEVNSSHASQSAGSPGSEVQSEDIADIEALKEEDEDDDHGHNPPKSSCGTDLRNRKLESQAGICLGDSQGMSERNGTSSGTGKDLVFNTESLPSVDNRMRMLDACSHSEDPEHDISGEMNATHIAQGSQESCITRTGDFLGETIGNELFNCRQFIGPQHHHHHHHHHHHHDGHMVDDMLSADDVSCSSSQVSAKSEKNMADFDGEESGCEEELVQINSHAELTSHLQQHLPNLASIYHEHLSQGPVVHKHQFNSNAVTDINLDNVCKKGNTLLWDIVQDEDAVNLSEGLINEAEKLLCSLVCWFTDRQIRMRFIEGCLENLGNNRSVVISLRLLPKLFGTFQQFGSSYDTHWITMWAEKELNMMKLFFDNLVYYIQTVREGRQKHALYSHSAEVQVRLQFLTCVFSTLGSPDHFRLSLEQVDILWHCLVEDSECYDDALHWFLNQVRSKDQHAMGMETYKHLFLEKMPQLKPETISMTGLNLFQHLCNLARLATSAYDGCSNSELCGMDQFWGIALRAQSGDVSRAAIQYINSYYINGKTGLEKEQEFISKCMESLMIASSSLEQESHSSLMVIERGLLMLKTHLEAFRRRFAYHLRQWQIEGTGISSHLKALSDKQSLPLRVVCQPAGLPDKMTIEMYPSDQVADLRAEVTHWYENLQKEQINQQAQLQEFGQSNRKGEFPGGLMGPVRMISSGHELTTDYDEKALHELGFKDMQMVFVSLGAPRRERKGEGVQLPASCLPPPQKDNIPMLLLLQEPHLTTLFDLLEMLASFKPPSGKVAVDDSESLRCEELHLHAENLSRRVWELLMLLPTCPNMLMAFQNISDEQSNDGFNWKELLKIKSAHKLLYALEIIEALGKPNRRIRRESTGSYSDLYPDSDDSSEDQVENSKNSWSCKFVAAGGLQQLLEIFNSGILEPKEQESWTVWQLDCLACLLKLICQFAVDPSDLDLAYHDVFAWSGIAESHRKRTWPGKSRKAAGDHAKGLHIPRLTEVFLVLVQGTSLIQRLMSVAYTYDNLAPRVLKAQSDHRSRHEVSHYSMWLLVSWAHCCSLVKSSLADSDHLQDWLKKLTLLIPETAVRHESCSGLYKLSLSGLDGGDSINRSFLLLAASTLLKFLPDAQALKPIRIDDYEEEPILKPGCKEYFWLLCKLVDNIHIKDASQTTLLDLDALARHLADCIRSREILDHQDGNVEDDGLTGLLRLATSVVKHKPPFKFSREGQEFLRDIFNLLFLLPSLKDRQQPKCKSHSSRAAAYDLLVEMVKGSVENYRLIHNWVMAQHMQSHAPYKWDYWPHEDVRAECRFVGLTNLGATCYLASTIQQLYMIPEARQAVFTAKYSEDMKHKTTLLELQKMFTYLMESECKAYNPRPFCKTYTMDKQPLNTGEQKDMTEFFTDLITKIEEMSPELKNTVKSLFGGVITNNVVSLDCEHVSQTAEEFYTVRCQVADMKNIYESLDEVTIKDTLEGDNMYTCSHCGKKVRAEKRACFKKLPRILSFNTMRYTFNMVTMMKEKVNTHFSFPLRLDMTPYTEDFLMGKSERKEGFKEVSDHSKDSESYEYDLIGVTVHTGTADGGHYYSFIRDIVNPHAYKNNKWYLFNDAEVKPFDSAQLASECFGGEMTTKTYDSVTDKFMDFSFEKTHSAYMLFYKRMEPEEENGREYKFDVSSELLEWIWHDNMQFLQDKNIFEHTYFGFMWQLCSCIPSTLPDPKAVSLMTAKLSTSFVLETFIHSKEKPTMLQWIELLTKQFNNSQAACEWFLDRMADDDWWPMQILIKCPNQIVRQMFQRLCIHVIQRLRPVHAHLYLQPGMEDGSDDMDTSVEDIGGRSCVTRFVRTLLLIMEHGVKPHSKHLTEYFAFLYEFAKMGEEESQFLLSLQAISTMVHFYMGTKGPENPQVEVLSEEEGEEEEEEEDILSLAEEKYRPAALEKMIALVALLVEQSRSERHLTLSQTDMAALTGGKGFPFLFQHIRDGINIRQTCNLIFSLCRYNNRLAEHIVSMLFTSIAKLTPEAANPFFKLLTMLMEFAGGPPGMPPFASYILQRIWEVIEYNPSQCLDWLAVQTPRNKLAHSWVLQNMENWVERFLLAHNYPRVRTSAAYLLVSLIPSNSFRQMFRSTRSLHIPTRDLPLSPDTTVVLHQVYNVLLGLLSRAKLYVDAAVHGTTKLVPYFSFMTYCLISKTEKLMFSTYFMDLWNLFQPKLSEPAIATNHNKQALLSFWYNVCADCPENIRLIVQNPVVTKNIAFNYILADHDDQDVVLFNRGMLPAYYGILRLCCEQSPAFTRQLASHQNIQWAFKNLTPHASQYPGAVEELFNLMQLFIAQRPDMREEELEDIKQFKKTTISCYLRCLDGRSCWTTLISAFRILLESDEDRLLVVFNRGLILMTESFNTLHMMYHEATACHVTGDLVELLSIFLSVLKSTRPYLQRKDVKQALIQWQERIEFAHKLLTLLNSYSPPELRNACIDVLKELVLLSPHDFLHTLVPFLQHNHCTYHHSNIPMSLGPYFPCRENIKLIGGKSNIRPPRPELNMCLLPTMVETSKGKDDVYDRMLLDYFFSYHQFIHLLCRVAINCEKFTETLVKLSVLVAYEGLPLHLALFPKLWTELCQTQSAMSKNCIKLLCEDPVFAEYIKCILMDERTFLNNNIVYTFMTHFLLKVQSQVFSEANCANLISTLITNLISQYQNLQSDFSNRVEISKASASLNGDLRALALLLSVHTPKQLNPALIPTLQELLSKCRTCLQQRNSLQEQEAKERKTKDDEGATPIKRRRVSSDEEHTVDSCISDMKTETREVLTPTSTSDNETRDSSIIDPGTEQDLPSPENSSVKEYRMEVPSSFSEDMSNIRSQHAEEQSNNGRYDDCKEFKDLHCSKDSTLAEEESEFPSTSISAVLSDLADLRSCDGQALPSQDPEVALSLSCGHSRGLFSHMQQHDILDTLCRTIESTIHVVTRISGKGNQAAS

O=C(CCl)NC1CCCCNC1=O (stereo not given)
inactive: USP34 -0.126 | USP36 -0.314 | USP38 -0.0226 | USP39 0.0502 | USP4 -0.25
